A short description of assay [1]: NCI Yeast Anticancer Drug Screen. Data for the rad50 strain (AID 155).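 Note: 0% = growth of vehicle-only cultures of the same strain.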 As to conditions: S. cerevisiae rad50 strain growth inhibition, active compounds read high. In a few lines: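 Genetically altered yeast (DNA repair pathway); compound treatment; growth inhibition vs vehicle ctrl.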
The nature of assay [2]: NCI Yeast Anticancer Drug Screen. Data for the mec2-1 strain (AID 157). As to conditions: S. cerevisiae mec2-1 strain, active compounds read high. In a few lines:
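Vehicle-treated cultures served as reference for growth inhibition of compound-exposed mec2-1 yeast.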

The nature of assay [3]: NCI Yeast Anticancer Drug Screen. Data for the sgs1 mgt1 strain (AID 161).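 Note: 0% = growth of cultures given vehicle only.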 As to conditions: S. cerevisiae sgs1 mgt1 strain, active compounds read high. In a few lines:
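Read-out: growth inhibition vs vehicle controls. Cells: mutant yeast strain deficient in DNA damage repair.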

Assay [4] can be described thus: NCI Yeast Anticancer Drug Screen. Data for the cln2 rad14 strain (AID 165).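 Note: 0% = growth equal to vehicle treated cultures.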 As to conditions: S. cerevisiae cln2 rad14 strain, active compounds read high. A digest of the protocol: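 Each compound was tested on cln2 rad14 yeast. Inhibition of growth was calculated against vehicle-exposed controls.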
The nature of assay [5]: NCI Yeast Anticancer Drug Screen. Data for the bub3 strain (AID 167). As to conditions: S. cerevisiae bub3 mutant strain, active compounds read high. In a few lines:
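Yeast carrying a defined mutation is treated with each compound, and growth is compared with that of vehicle-exposed cells to give inhibition.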

Assay [6] is described as follows: NCI Yeast Anticancer Drug Screen. Data for the mlh1 rad18 strain (AID 175). As to conditions: S. cerevisiae mlh1 rad18 strain growth inhibition, active compounds read high. A digest of the protocol:
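Vehicle-treated cultures served as the reference for growth inhibition in a yeast strain carrying DNA damage repair alterations exposed to each compound.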

Setting [7] is: at 5.0 µM (retest, dose inferred, filed as 0.5).
Setting [8] is: at 50.0 µM (retest, dose inferred, filed as 5.0).

The structures appear in SMILES notation. This is part of a sample that, as a whole, favours compounds with a hit. Of some 79,000 tested, about 15% had one in any assay. Values without a mark were called inactive. Active and inactive are the calls of the source. Cut-off read from the data, not from the text of the source: active = growth inhibition above about 70%; inactive = the rest.

The record followed here is PubChem BioAssay (NCI).

`NCCCN1c2ccccc2Sc2ccc(Cl)cc21`: the growth inhibition in assay [1] (setting [7]) is -7%; in assay [1] (setting [8]), 75% (active); in assay [1] (at 50.0 µM), -10.7%; in assay [2] (setting [7]) it was 12%; in assay [2] (setting [8]), 58%; in assay [2] (at 50.0 µM), -25.5%. Besides, the growth inhibition in assay [3] (setting [7]) is 10%; in assay [3] (setting [8]) it was 83% (active); in assay [3] (at 50.0 µM) it was 13.4%; in assay [4] (setting [7]), 0%; in assay [4] (setting [8]), 20%; in assay [4] (at 50.0 µM), -25.7%. Besides, the growth inhibition in assay [5] (setting [7]) was -1%; in assay [5] (setting [8]), 37%; in assay [5] (at 50.0 µM), 71.9% (active); in assay [6] (setting [7]), 17%; in assay [6] (setting [8]), 98% (active); in assay [6] (at 50.0 µM) it was 18.1%.
`[N-]=[N+]=Nc1c([N+](=O)[O-])c(Cl)nc2ccccc12`: the growth inhibition in assay [1] (setting [7]) was 27%; in assay [1] (setting [8]) it was 95% (active); in assay [1] (at 50.0 µM), 86% (active); in assay [2] (setting [7]) it was 22%; in assay [2] (setting [8]) it was 99% (active); in assay [2] (at 50.0 µM), 90.7% (active). In addition, the growth inhibition is 34% in assay [3] (setting [7]); 99% (active) in assay [3] (setting [8]); 92% (active) in assay [3] (at 50.0 µM); 11% in assay [4] (setting [7]); 87% (active) in assay [4] (setting [8]); 90.5% (active) in assay [4] (at 50.0 µM). The growth inhibition in assay [5] (setting [7]) was 50%; in assay [5] (setting [8]), 99% (active); in assay [5] (at 50.0 µM), 90.6% (active); in assay [6] (setting [7]), 36%; in assay [6] (setting [8]) it was 98% (active); in assay [6] (at 50.0 µM), 88.2% (active).
With `COc1ccc(-c2noc(=O)c3ccccc23)cc1`, the growth inhibition in assay [1] (setting [7]) is 11%; in assay [1] (setting [8]), 6%; in assay [1] (at 50.0 µM), -5.8%; in assay [2] (setting [7]), 5%; in assay [2] (setting [8]), 4%; in assay [2] (at 50.0 µM), -1.1%. In addition, the growth inhibition in assay [3] (setting [7]) is 6%; in assay [3] (setting [8]) it was 4%; in assay [3] (at 50.0 µM) it was 3.4%; in assay [4] (setting [7]) it was 4%; in assay [4] (setting [8]) it was 3%; in assay [4] (at 50.0 µM), 64.2%. For the same compound, the growth inhibition in assay [5] (setting [7]) is -3%; in assay [5] (setting [8]), -2%; in assay [5] (at 50.0 µM), 9.65%; in assay [6] (setting [7]), -1%; in assay [6] (setting [8]), 1%; in assay [6] (at 50.0 µM) it was 1.35%.
In the case of `O=c1c(Cl)nsnc1Cl`, the growth inhibition was 100% (active) in assay [1] (setting [7]); 100% (active) in assay [1] (setting [8]); 99.6% (active) in assay [1] (at 50.0 µM); 100% (active) in assay [2] (setting [7]); 100% (active) in assay [2] (setting [8]); 99.7% (active) in assay [2] (at 50.0 µM). The growth inhibition was 100% (active) in assay [3] (setting [7]); 100% (active) in assay [3] (setting [8]); 99.6% (active) in assay [3] (at 50.0 µM); 99% (active) in assay [4] (setting [7]); 100% (active) in assay [4] (setting [8]); 98% (active) in assay [4] (at 50.0 µM). The growth inhibition in assay [5] (setting [7]) is 100% (active); in assay [5] (setting [8]), 100% (active); in assay [5] (at 50.0 µM) it was 99.7% (active); in assay [6] (setting [7]), 99% (active); in assay [6] (setting [8]) it was 100% (active); in assay [6] (at 50.0 µM), 99.4% (active).
Consider `CC(CC(C)[C@H]1CCC2[C@H]3C(CC(=O)[C@@]21C)[C@@]1(C)CCC(O)C[C@H]1C[C@@H]3O)C(=O)O` (stereo not given in full), for which the growth inhibition is -1% in assay [1] (setting [7]); 99% (active) in assay [1] (setting [8]); 98.3% (active) in assay [1] (at 50.0 µM); 1% in assay [2] (setting [7]); 99% (active) in assay [2] (setting [8]); 98.5% (active) in assay [2] (at 50.0 µM). Further, the growth inhibition in assay [3] (setting [7]) was -1%; in assay [3] (setting [8]) it was 98% (active); in assay [3] (at 50.0 µM) it was 98.8% (active); in assay [4] (setting [7]), -4%; in assay [4] (setting [8]) it was 99% (active); in assay [4] (at 50.0 µM), 96.8% (active). The growth inhibition in assay [5] (setting [7]) was -4%; in assay [5] (setting [8]), 98% (active); in assay [5] (at 50.0 µM), 99% (active); in assay [6] (setting [7]) it was 10%; in assay [6] (setting [8]) it was 99% (active); in assay [6] (at 50.0 µM), 98.2% (active).
`O=C1c2ccccc2C(=O)c2c1cc(O)c(O)c2O`: the growth inhibition is 17% in assay [1] (setting [7]); 95% (active) in assay [1] (setting [8]); 83.2% (active) in assay [1] (at 50.0 µM); 20% in assay [2] (setting [7]); 92% (active) in assay [2] (setting [8]); 77.5% (active) in assay [2] (at 50.0 µM). Besides, the growth inhibition in assay [3] (setting [7]) is 23%; in assay [3] (setting [8]), 95% (active); in assay [3] (at 50.0 µM), 81.5% (active); in assay [4] (setting [7]) it was 2%; in assay [4] (setting [8]) it was 88% (active); in assay [4] (at 50.0 µM), 59.2%. In addition, the growth inhibition in assay [5] (setting [7]) was 13%; in assay [5] (setting [8]), 91% (active); in assay [5] (at 50.0 µM), 70.7% (active); in assay [6] (setting [7]), 35%; in assay [6] (setting [8]), 95% (active); in assay [6] (at 50.0 µM), 82% (active).
On to `CC1CCC(NCCOC(=O)c2ccc([N+](=O)[O-])cc2)CC1` (stereo not given), for which the growth inhibition in assay [1] (setting [7]) is 2%; in assay [1] (setting [8]), 23%; in assay [1] (at 50.0 µM), 70.8% (active); in assay [2] (setting [7]), 1%; in assay [2] (setting [8]), 18%; in assay [2] (at 50.0 µM), -2.9%. In addition, the growth inhibition in assay [3] (setting [7]) was 1%; in assay [3] (setting [8]), 24%; in assay [3] (at 50.0 µM), 54.5%; in assay [4] (setting [7]), -75%; in assay [4] (setting [8]) it was 41%; in assay [4] (at 50.0 µM), 31.9%. Also, the growth inhibition in assay [5] (setting [7]) was -8%; in assay [5] (setting [8]), -71%; in assay [5] (at 50.0 µM) it was 17.6%; in assay [6] (setting [7]) it was -3%; in assay [6] (setting [8]) it was 6%; in assay [6] (at 50.0 µM), 42.9%.
In the case of `c1ccc(-c2cc(CN3CCOCC3)c(-c3ccccc3)o2)cc1`, the growth inhibition in assay [1] (setting [7]) is -1%; in assay [1] (setting [8]), 98% (active); in assay [1] (at 50.0 µM) it was 52.8%; in assay [2] (setting [7]) it was -6%; in assay [2] (setting [8]), 99% (active); in assay [2] (at 50.0 µM) it was 51.9%. For the same compound, the growth inhibition in assay [3] (setting [7]) is 3%; in assay [3] (setting [8]), 99% (active); in assay [3] (at 50.0 µM), 57.9%; in assay [4] (setting [7]), -6%; in assay [4] (setting [8]), 99% (active); in assay [4] (at 50.0 µM) it was 56.4%. Further, the growth inhibition is 1% in assay [5] (setting [7]); 99% (active) in assay [5] (setting [8]); 55.8% in assay [5] (at 50.0 µM); -2% in assay [6] (setting [7]); 99% (active) in assay [6] (setting [8]); 54.1% in assay [6] (at 50.0 µM).
In the case of `COc1ccc(N(C)Sc2ccccc2)cc1`, the growth inhibition is -12% in assay [1] (setting [7]); 64% in assay [1] (setting [8]); 88.2% (active) in assay [1] (at 50.0 µM); 18% in assay [2] (setting [7]); 65% in assay [2] (setting [8]); 49.1% in assay [2] (at 50.0 µM). In addition, the growth inhibition in assay [3] (setting [7]) was -14%; in assay [3] (setting [8]), 24%; in assay [3] (at 50.0 µM), 67.1%; in assay [4] (setting [7]), 9%; in assay [4] (setting [8]), 63%; in assay [4] (at 50.0 µM), 35.6%. Also, the growth inhibition in assay [5] (setting [7]) is 12%; in assay [5] (setting [8]), 90% (active); in assay [5] (at 50.0 µM), 69.7%; in assay [6] (setting [7]) it was -10%; in assay [6] (setting [8]), 97% (active); in assay [6] (at 50.0 µM), 71.3% (active).
Turning to `CCCCCCCN(CCCCCCC)CC(O)Cc1cc2c(c3ccccc13)CCCC2` (stereo not given), the growth inhibition is 6% in assay [1] (setting [7]); 97% (active) in assay [1] (setting [8]); 98.8% (active) in assay [1] (at 50.0 µM); 17% in assay [2] (setting [7]); 98% (active) in assay [2] (setting [8]); 94.7% (active) in assay [2] (at 50.0 µM). For the same compound, the growth inhibition in assay [3] (setting [7]) was 36%; in assay [3] (setting [8]), 98% (active); in assay [3] (at 50.0 µM), 99.5% (active); in assay [4] (setting [7]), 4%; in assay [4] (setting [8]) it was 97% (active); in assay [4] (at 50.0 µM), 98.7% (active). For the same compound, the growth inhibition in assay [5] (setting [7]) is 3%; in assay [5] (setting [8]), 96% (active); in assay [5] (at 50.0 µM), 94.7% (active); in assay [6] (setting [7]) it was 24%; in assay [6] (setting [8]), 97% (active); in assay [6] (at 50.0 µM) it was 98% (active).
